# ± gives the standard deviation of the averaged measurements. In all, about 33,000 sequences were measured (“E-score (rank enrichment, -0.5 to 0.5)”: median about -0.0043, highest 2% from about 0.24 on). This excerpt belongs to a sample that is enriched for the highest values.
# Tested on: 2Sp-muMax20 (muMax20 with two 2,6-bis(methyl)pyridine Cys staples)
# Experiment: PBM 8-mer E-score (E-score (rank enrichment, -0.5 to 0.5)); higher = stronger preferential binding
# Method: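 Protein binding microarray (universal PBM chip covering all 10-mers in fixed probe flanks) with chemically synthesized human Max(13-93) bHLH-LZ analogs (not full-length Max) bearing noncanonical residues (hArg, Tha, Aib, Nle at 65) and aromatic Cys staples. Read-out per 8-mer (and its reverse complement): E-score (rank-based enrichment, -0.5 to 0.5) and Z-score of median probe intensity.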
row,Sequence,PBM 8-mer E-score
1,GGTGCGAA,0.0856 ± 0.053
2,AGTATACC,0.0537 ± 0.062
3,CCACATGA,0.241 ± 0.053
4,CATGCTTC,0.244 ± 0.013
5,ACGAGCCG,-0.0923 ± 0.041
6,AGTTGAAA,-0.0343 ± 0.15
7,ATCCTGTG,-0.0686 ± 0.032
8,CTGTAGAA,0.0793 ± 0.045
9,AGGGACCT,-0.13 ± 0.0014
10,GAACAAAC,0.046 ± 0.051
11,ATATTAGA,0.235 ± 0.012
12,AATGTGAA,0.154 ± 0.12
13,ACCCTCCT,-0.0498 ± 0.0072
14,ATGGGGAC,0.0501 ± 0.13
15,TGTACACA,0.283 ± 0.012
16,ATGGTATA,0.238 ± 0.028
17,CCGGGCTA,-0.277 ± 0.0046
18,AATAACAT,0.221 ± 0.13
19,TCGGTTAA,-0.144 ± 0.038
20,CCACTATA,0.183 ± 0.0029
21,ATGTACCA,-0.0255 ± 0.13
22,CTGTTTAC,0.0257 ± 0.014
23,ATGTGTGC,-0.0334 ± 0.049
24,CCATGTAA,0.122 ± 0.09
25,ATGTAAAT,0.159 ± 0.029

row,Sequence,PBM 8-mer E-score
1,ATATATAA,0.328 ± 0.032
2,AAAAGCGA,0.147 ± 0.046
3,AATCGATT,0.0682 ± 0.041
4,CTCTTGGA,-0.112 ± 0.014
5,AAACTATA,0.115 ± 0.0056
6,CCGCTTGC,-0.142 ± 0.036
7,ATTTGGGA,0.173 ± 0.068
8,CACATAAC,0.0249 ± 0.13
9,AAACATGA,0.0601 ± 0.067
10,ATGCGATC,0.00891 ± 0.016
11,AACGACTA,0.0385 ± 0.073
12,TAGCATGA,0.237 ± 0.075
13,ATAACCAC,0.243 ± 0.014
14,ATGAGGGA,0.0977 ± 0.073
15,AGACAATG,0.00664 ± 0.0054
16,TATCAGGA,0.0871 ± 0.048
17,ATCATATG,0.138 ± 0.065
18,GCATCATA,0.169 ± 0.0065
19,CGAGTAAC,-0.108 ± 0.036
20,ATTGTCTA,0.269 ± 0.012
21,CTAGGGGC,0.0163 ± 0.073
22,TACGCGTA,0.0583 ± 0.054
23,CGGCTTCC,-0.166 ± 0.13
24,CGAAACGA,-0.0544 ± 0.031
25,CATCCCCA,0.145 ± 0.0068

row,Sequence,PBM 8-mer E-score
1,CCACAGTA,0.0513 ± 0.067
2,GTACACTA,-0.172 ± 0.087
3,GACCCATA,0.188 ± 0.032
4,GTAACACA,0.183 ± 0.032
5,CAACCAAC,-0.132 ± 0.022
6,AACTTACC,-0.00702 ± 0.031
7,CTAAGGTC,-0.029 ± 0.12
8,GGGATAAA,0.0538 ± 0.03
9,GCGGCCAC,-0.292 ± 0.061
10,AGTAACAG,0.09 ± 0.031
11,GCAGACGC,-0.0631 ± 0.015
12,GTTCTACA,0.0307 ± 0.072
13,AACGCGCC,-0.0607 ± 0.047
14,ATAACTTG,0.241 ± 0.012
15,TAACGAAA,0.0771 ± 0.12
16,AAAATCAG,0.0292 ± 0.03
17,CGCTTATA,0.116 ± 0.018
18,ATGGCATC,0.193 ± 0.081
19,TCAACCGA,-0.0249 ± 0.02
20,GCATGTTA,0.252 ± 0.095
21,ATGGGGGA,-0.0138 ± 0.082
22,CATGTAAA,0.12 ± 0.055
23,GAAATAAC,-0.1 ± 0.05
24,AGTAGGGG,0.24 ± 0.072
25,GTATGCAC,0.075 ± 0.08

row,Sequence,PBM 8-mer E-score
1,CCTATTCG,-0.105 ± 0.0044
2,AGAGCTAA,-0.0564 ± 0.081
3,CATAATAG,0.237 ± 0.028
4,CCCGCCCA,0.396 ± 0.012
5,CTAATTAC,0.108 ± 0.024
6,CAAATGAG,0.0988 ± 0.053
7,CCTTTCAC,0.0665 ± 0.067
8,GAGCATGA,0.154 ± 0.055
9,AGGTTCTA,-0.106 ± 0.0063
10,GTGATGCA,0.186 ± 0.078
11,AAATAAAA,0.175 ± 0.059
12,TATTTAAA,0.155 ± 0.05
13,GCTGAGAC,-0.0936 ± 0.027
14,CTCAAACA,-0.00491 ± 0.013
15,AATGTGGG,0.246 ± 0.00061
16,GCGATCGC,0.241 ± 0.049
17,CACGTGCA,0.419 ± 0.027
18,AGAACGCA,-0.0651 ± 0.016
19,ATGACTTC,0.112 ± 0.019
20,GACGTGCC,-0.0934 ± 0.065
21,CTATAGTC,0.0602 ± 0.045
22,AACGTGGC,0.163 ± 0.041
23,CGCCCAAA,0.0607 ± 0.014
24,GCCCCTCA,0.0361 ± 0.077
25,ATGTAATG,0.134 ± 0.074

row,Sequence,PBM 8-mer E-score
1,ACCCTCCC,0.26 ± 0.043
2,AGTAGAAT,0.286 ± 0.011
3,CACCCCAC,0.265 ± 0.007
4,ATGCGCAT,0.335 ± 0.061
5,CATCGTGA,-0.256 ± 0.15
6,CGCACGCG,0.178 ± 0.032
7,CATTCGAC,-0.0616 ± 0.11
8,ATTAACAC,0.306 ± 0.05
9,GGATTGCC,-0.202 ± 0.012
10,CATATAGA,0.182 ± 0.038
11,ATATATGG,0.285 ± 0.018
12,AGGCACTC,-0.155 ± 0.0063
13,ATGTTTAG,0.22 ± 0.022
14,ACACGTGT,0.421 ± 0.015
15,GGCGAACA,-0.00568 ± 0.13
16,CCTGGATA,-0.0904 ± 0.0036
17,GCCTTCTA,0.0133 ± 0.025
18,GAATAAAA,0.0399 ± 0.044
19,CCCCACAA,0.245 ± 0.013
20,ACTTTCCG,0.00749 ± 0.064
21,AGTTTCAA,-0.0457 ± 0.0064
22,AAATCCAA,0.0276 ± 0.05
23,ATCCCCAT,0.104 ± 0.064
24,AATCCCCA,0.161 ± 0.02
25,AAACGGTG,-0.0442 ± 0.0089

row,Sequence,PBM 8-mer E-score
1,GACTACAC,0.016 ± 0.034
2,ACATCATA,0.244 ± 0.064
3,CCTTTTCA,0.29 ± 0.03
4,GGTTACTA,-0.067 ± 0.092
5,ATGTCATA,0.189 ± 0.012
6,ATGTTTAC,0.243 ± 0.073
7,CAAGGACC,-0.223 ± 0.048
8,ATAGGGGA,0.138 ± 0.033
9,ACACAATA,0.247 ± 0.029
10,AGGAGGGG,0.269 ± 0.0072
11,TCGTCCAA,-0.0225 ± 0.01
12,AAGGTATG,0.149 ± 0.056
13,CCCGCCCC,0.281 ± 0.022
14,AGTATACT,0.287 ± 0.014
15,AACACTCC,-0.151 ± 0.012
16,CATACTAG,0.243 ± 0.0018
17,ATGCATTG,0.165 ± 0.0071
18,AATGTTGA,-0.0129 ± 0.047
19,AGCTGTGG,-0.0756 ± 0.04
20,CGATGACC,-0.245 ± 0.045
21,CTGCGTAA,-0.0976 ± 0.042
22,TCCGAAAA,-0.0537 ± 0.063
23,GCATGTGA,0.183 ± 0.082
24,ATGCTTTG,0.239 ± 0.036
25,CTCCCCTA,0.106 ± 0.087

row,Sequence,PBM 8-mer E-score
1,ACGCCCCA,0.284 ± 0.013
2,TCCGATAA,-0.23 ± 0.14
3,CTCTTCCC,-0.062 ± 0.011
4,CTTCTACA,-0.0255 ± 0.032
5,CAGGGGGA,0.00992 ± 0.059
6,GACTCTAC,-0.0372 ± 0.069
7,CCAGCCTC,-0.148 ± 0.047
8,CAAGGCCG,-0.065 ± 0.016
9,ATTGTTTA,-0.0168 ± 0.043
10,GGTGATTA,0.0438 ± 0.06
11,GTTGATTA,0.25 ± 0.057
12,ATAAGGAA,-0.0884 ± 0.043
13,TACATACA,0.211 ± 0.075
14,CCCATTCC,-0.0919 ± 0.059
15,ATATTCTA,0.244 ± 0.04
16,TCATTTCA,0.171 ± 0.068
17,AACACATA,0.257 ± 0.046
18,ACTGCTGC,0.0474 ± 0.025
19,AGCCTTTG,-0.0519 ± 0.04
20,GCGAAGGA,-0.1 ± 0.011
21,ACATACAG,0.191 ± 0.11
22,GACTAACA,0.0143 ± 0.0082
23,GTTCTTTA,0.000435 ± 0.15

# From the supplement of paper PMC12636033
